TDP1 cell CPT: growth inhibition of DT40 Tdp1-/-;hTDP1 cells with camptothecin (screen for TDP1 inhibitors); actives 12% (n = 420,000); AID 686979; Potency, µM (top dose mostly 46.2 µM), inactives show at the highest dose activity change, negative = growth inhibition, usual class: inhibitors; chicken DT40 Tdp1-/-;hTDP1 cells + 20 nM CPT, ATP luminescence, 48 h; note: potency is the fitted concentration of half-maximal effect; % is set by controls: 0 for no effect and ±100 for the full control effect; nearly all actives have a fitted effect of over 55% in size
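Cell growth measured by CellTiter-Glo luminescence after a minimum 48 h, 37 C compound exposure with 20 nM CPT in Tdp1-knockout DT40 cells stably expressing hTDP1, seeded 400/well; qHTS titration format.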
ClpP mod: qHTS Assay for Activators of ClpP | ATP-dependent Clp protease proteolytic subunit (Bacillus subtilis (strain 168)), P80244 | purified B. subtilis ClpP, FRET peptide cleavage, 20 min | Potency, µM (highest dose often 57.5 µM), for the others: at the top dose activity change, negative = active | actives 1.9% (n = 340,000); active = well fitted falling curve with a large enough effect; inconclusive = small, poorly fitted or top-dose-only effect; inactive = no such curve, though single readings can be large or run the other way; note: potency is the fitted concentration of half-maximal effect; the source files actives as falling curves though it sought activators and does not explain the sign; nearly all actives have a fitted effect of over 65% in size
Target sequence (P80244 whole entry, looked up): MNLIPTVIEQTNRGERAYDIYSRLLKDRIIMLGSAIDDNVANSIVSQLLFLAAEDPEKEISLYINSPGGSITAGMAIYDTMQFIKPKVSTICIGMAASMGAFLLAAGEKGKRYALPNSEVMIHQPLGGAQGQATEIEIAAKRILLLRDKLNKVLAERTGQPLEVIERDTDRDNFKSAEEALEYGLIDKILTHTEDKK
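ClpP 10 microg/mL final, pH 8 Tris/KCl buffer with BSA, glycerol, Tween-20; compound pinned in; FRET-FV substrate; RT 20 min; Ex320/Em430; ΔFRET vs ADEP 5.8 microM, DMSO, no enzyme.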
DRD3 agonist: agonists of human D3 dopamine receptor | P35462 | D3R DiscoveRx beta-arrestin cells, luminescence, 90 min | max activation, % | actives 0.58% (n = 410,000) | AID 652048; in the data active = max activation above about 30%; note: 0% is about no effect
Target sequence (P35462 whole entry, looked up): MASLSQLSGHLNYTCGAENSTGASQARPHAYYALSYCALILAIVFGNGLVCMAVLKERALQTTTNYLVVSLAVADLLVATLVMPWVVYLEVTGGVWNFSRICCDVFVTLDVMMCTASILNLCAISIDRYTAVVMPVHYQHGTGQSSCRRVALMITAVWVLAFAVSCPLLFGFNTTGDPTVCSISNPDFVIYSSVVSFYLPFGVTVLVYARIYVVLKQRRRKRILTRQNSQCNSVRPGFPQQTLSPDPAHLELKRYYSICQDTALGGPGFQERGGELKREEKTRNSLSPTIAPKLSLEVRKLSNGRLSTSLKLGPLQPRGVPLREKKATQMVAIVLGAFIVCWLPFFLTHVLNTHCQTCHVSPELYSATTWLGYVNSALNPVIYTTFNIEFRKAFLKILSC
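Agonist mode: compounds and dopamine controls were applied to plated cells for 90 min at 37 degrees C after an overnight attachment at 1500 cells/well. Luminescent read-out followed 30 - 60 minutes at room temperature with DiscoveRx detection reagent.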
DT40 TDP1 no CPT: qHTS for Inhibitors of human tyrosyl-DNA phosphodiesterase 1 (TDP1): qHTS in cells in absence of CPT; DT40 Tdp1-/- hTDP1 cells, no CPT, ATP luminescence, 48 h; Potency, µM (highest dose often 46.2 µM), for inactives: top-dose activity change, negative = growth inhibition, hits mostly inhibitors; actives 15% (n = 420,000); note: potency is the fitted concentration of half-maximal effect; % is set by controls: 0 for no effect and ±100 for the full control effect; nearly all actives have a fitted effect of over 55% in size
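Stably hTDP1-transfected Tdp1-null chicken DT40 cells were treated with library compounds minus camptothecin and grown for at least 48 hr at 37 °C, after which cellular ATP was quantified by luminescence.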
IL-1B inflam inh: inhibitors of inflammasome signaling (IL-1 beta secretion); actives 4.7% (n = 360,000); activity change, % at 57.5 µM; AID 743279; THP-1 LPS/ATP IL-1B secretion, AlphaLISA, 16 h; hits give low values; in the data active = activity change below about -50%; inconclusive = mostly about -30% to -49%; note: % is set by controls: 0 for no effect and ±100 for the full control effect
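Secreted IL-1B measured by AlphaLISA bead assay after 16 h compound exposure of THP-1 cells; compounds (final up to 57.5 uM) added 1 h before LPS (250 ng/mL) and ATP (1.25 mM) stimulation; lower signal means less secretion.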
D3 antag: D3 dopamine receptor (human) antagonism; D3R cells, DiscoveRx beta-arrestin luminescence, antagonist mode; hits give low values; max response, negative = inhibition, %; actives 2.5% (n = 360,000); AID 652054; in the data active = max response below about -50%; inconclusive = no clear call, values can overlap the other calls; note: % is set by controls: 0 for no effect and ±100 for the full control effect
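Cells expressing the human receptor were seeded at 1500 cells/well, incubated overnight at 37 degrees C in 5% CO2, then exposed to library compounds with dopamine controls for 90 minutes at 37 degrees C before luminescent detection.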
* marks the source's active call; other numbers are inactive results; ? = inconclusive; . = not tested or not shown; ! = not active in a repeat; [ ] = another dose, or the depositor's remark. In the library only some 21% were active in any assay of this set; here they are far more common. Unless noted, calls come from the whole dose curve; as a rule, active = well fitted inhibition curve with a large enough effect; inconclusive = small, poorly fitted or top-dose-only effect; inactive = flat fitted curve, though single readings scatter.

SMILES	TDP1 cell CPT	ClpP mod	DRD3 agonist	DT40 TDP1 no CPT	IL-1B inflam inh	D3 antag
CCCC(=O)OC1CC(C)N(C(=O)c2ccccc2)c2ccc(C)cc21 (configuration not stated)	?	0.6%	-8.2	23.1µM*	2.6	?
CCC(C(=O)Nc1cc(F)ccc1F)n1nc(-c2cc(C)ccc2C)ccc1=O (configuration not stated)	?	-1.4%	3.4	?	.	.
CCOC(=O)N1CCN(c2c(NCCc3ccccc3)c(=O)c2=O)CC1	2.0%	-0.5%	2.7	3.7%	56.2	15.9
COC(=O)C1=C(C)NC(C)=C(C(=O)OCCN2CCN(C(c3ccccc3)c3ccccc3)CC2)C1c1cccc([N+](=O)[O-])c1 (configuration not stated)	6.68µM*	.	-26.5	4.73µM*	.	.
COc1ccc(-c2noc(CCC(=O)N3CCN(c4cccc(C(F)(F)F)c4)CC3)n2)cc1	?	-3.8%	11.0	23.1µM*	?	42.2
COc1ccc2cc(C3=CCCC3(C)C(=O)O)ccc2c1 (configuration not stated)	-13.8%	.	7.2	?	19.9	2.2
Cc1cc(NS(=O)(=O)c2cn(C)c(C)n2)ccc1Br	?	3.4%	-11.2	-11.0%	.	.
Cc1cc2nc(/C=C/c3nc4cc(C)c(C)cc4[nH]3)[nH]c2cc1C	1.3%	-9.6%	-2.0	-21.3%	2.7	-18.9
CCCCC(CC)C(=O)Nc1cc(C(=O)NCCC)ccc1N1CCC2(CC1)CC(c1ccccc1)=NO2 (configuration not stated)	6.51µM*	-8.5%	6.8	?	-16.7	37.8
O=c1c2ccccc2sn1-c1ccc(Cl)c(S(=O)(=O)N2CCOCC2)c1	1.41µM*	0.0%	.	3.16µM*	.	.
Cc1scc(C(=O)Nn2cnnc2)c1-c1ccccc1	-15.2%	0.2%	-13.2	-0.5%	0.0	-54.7*
O=C(N=Nc1c(O)[nH]c2ccc(Br)cc12)c1ccccc1-n1cccc1	4.61µM*	0.6%	-21.3	2.59µM*	2.4	-26.7
CCOC(=O)c1c(NC(=O)/C=C/c2ccc(C)o2)sc(C)c1C	-24.7%	-1.3%	-4.1	-21.9%	4.2	-8.4
COc1ccccc1C1(CC(=O)Nc2nccs2)CCOC(C(C)C)C1 (configuration not stated)	5.17µM*	-3.0%	11.7	4.61µM*	38.9	-5.5
CC1=C(C(=O)N(C(C)C)C(C)C)CC(CC(=O)NCC2CCCCC2)C(=O)N1Cc1ccc(C(C)(C)C)cc1 (configuration not stated)	18.7µM*	1.8%	.	18.7µM*	.	.
Cc1sc(NC(=O)/C=C/C(=O)O)c(C(N)=O)c1-c1ccc(C(C)(C)C)cc1	23.1µM*	0.5%	-7.4	?	-91.3*	?
O=C1[C@H]2[C@@H](c3ccccc3)N[C@]3(CCCN(Cc4ccc(C(F)(F)F)cc4)C3=O)[C@H]2C(=O)N1Cc1ccccc1	18.4µM*	0.8%	-9.1	?	-28.5	-16.2
COc1ccc(-c2cn3cccnc3n2)cc1NC(=O)Nc1cc(C)ccc1C	?	-23.5%	-6.0	?	.	.
OCC1OC(Oc2c[nH]c3ccccc23)C(O)C(O)C1O (configuration not stated)	-9.1%	-24.4%	-20.7	-18.7%	34.0	-11.0
CCNc1ncc2nc(C)c(=O)n(CCc3ccccc3)c2n1	7.31µM*	.	.	?	.	.
CCOc1ccccc1CNC(=O)c1cc(-c2ccc(C)c(C)c2)nc2ccccc12	20.6µM*	3.7%	13.1	?	.	.
CCOc1ccc(C(=O)C2CCN(CC(=O)Nc3ccccc3N3CCOCC3)CC2)cc1	16.4µM*	-2.7%	1.5	18.4µM*	-25.1	-16.7
CN(C)Cc1c(O)c(Cl)cc2c3c(c(=O)oc12)CCCC3	?	?	-8.4	14.6µM*	21.3	-13.6
COc1ccc(-n2c(=O)c(-c3ccc(F)c(F)c3)nc3cncnc32)cc1	-5.6%	.	.	2.4%	.	.
O=c1c2ccccc2n2c(-c3ccc(F)c(F)c3)nnc2n1CCc1ccccc1	?	85.8%	4.4	?	.	.
SMILES	TDP1 cell CPT	ClpP mod	DRD3 agonist	DT40 TDP1 no CPT	IL-1B inflam inh	D3 antag
CC1=CC2C(C3C=CC2(C)C(=O)C3(C)O)C(C)(O)C1=O (configuration not stated)	19.2%	1.3%	1.3	12.2%	4.2	22.7
COc1ccc(C(=O)C(Sc2nnc(C)c(=O)[nH]2)c2ccc(OC)cc2)cc1 (configuration not stated)	-7.5%	0.9%	-6.7	1.4%	20.6	-8.4
CCOC(=O)c1cc(S(=O)(=O)NCc2ccccc2)[nH]n1	-9.3%	-1.9%	-11.6	-5.5%	.	.
COc1ccc(CCN(C)C(=O)c2cccc(S(=O)(=O)N3CCN(c4ccc(F)cc4)CC3)c2)cc1OC	14.6µM*	-1.3%	9.8	16.4µM*	-21.3	13.2
c1ccc2c(c1)ccc1[nH]c3c(c12)CCCC3	-19.7%	17.8µM*	4.0	?	-9.9	9.8
O=C(C[n+]1cccc2cccc(O)c21)c1ccccc1	?	-2.7%	.	-12.1%	.	.
CCOC(=O)C(C)Sc1ccc2nnc(-c3ccc(F)cc3)n2n1 (configuration not stated)	?	?	35.1*	?	17.3	15.1
Cc1c(C(=O)N2CCCCCC2)sc2ncnc(NCC3CCCO3)c12 (configuration not stated)	-5.7%	.	.	-25.1%	.	.
O=C(Nc1cccc(S(=O)(=O)C(F)F)c1)c1ccc(Cl)c(S(=O)(=O)N2CCOCC2)c1	16.4µM*	2.0%	-11.8	18.4µM*	-62.6*	0.0
CCOC(=O)c1ccc(NS(=O)(=O)c2ccc3c(c2)CCN3C(=O)CC)cc1	13µM*	-3.7%	-13.6	?	.	.
Cc1ccc(NC(=O)CN(C)S(=O)(=O)c2cccc3cccnc23)cc1F	?	-3.7%	-0.4	?	-6.6	3.1
C[C@H](NC(=O)c1[nH]cnc1C(=O)Nc1ccc(CNC(=O)OC(C)(C)C)cc1)C(=O)OCc1ccccc1	?	85.8%	80.5*	18.4µM*	1.1	41.9
COc1ccc(/C=C2\SC(=S)N(CCC(=O)NC3C=CS(=O)(=O)C3)C2=O)cc1 (configuration not stated)	-24.6%	0.6%	3.1	5.4%	?	-5.6
O=C(CSc1nc2ccccc2nc1Cc1ccccc1)Nc1ccccc1C(F)(F)F	-22.9%	-3.7%	6.5	-12.3%	.	.
O=C(c1ccccc1Br)N(Cc1ccco1)C1CCS(=O)(=O)C1 (configuration not stated)	-19.5%	-1.9%	-17.6	-10.8%	.	.
CCOc1cccc2sc(N3CCN(C(=O)c4ccc5c(c4)CCCC5)CC3)nc12	18.4µM*	0.7%	0.1	13µM*	.	.
